Measurements taken from PubChem BioAssay AID1159580 (chemical genetic matrix, 2015).
Out of some 5,500 compounds screened, about 2,000 (36%) were called active. Not shown: some 18% with an inconclusive outcome. No stated cut-off is given here; in the data, active means normalized growth mostly below about 0.91 (no sharp cut-off); inconclusive means no clear call, values can overlap the other calls; inactive means mostly above about 0.92. Some of the results follow.

Assay: chemical genetic growth profiling, strain panel (AID 1159580);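 further: tested at 20 µM; growth read once vehicle control cultures reached saturation at 30 °C; 1 = growth at the plate median or of vehicle wells; lower values mean less growth of the strain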
Details: S. cerevisiae deletion strains, growth OD

Measured: normalized growth

CC(=O)OCC(=O)[C@@]1(O)CC[C@H]2[C@@H]3CCC4=CC(=O)CC[C@]4(C)[C@H]3C(=O)C[C@@]21C
inactive: locus YAL040C, strain CLN3, hits give low values 0.998 | locus YER002W, strain NOP16, hits give low values 0.991 | locus YGR078C, strain PAC10, hits give low values 1 | locus YNL175C, strain NOP13, hits give low values 0.985 | locus YNL197C, strain WHI3, hits give low values 0.982 | locus YNL224C, strain SQS1, hits give low values 1.01 | locus YOR083W, strain WHI5 (second series), hits give low values 0.976
